Data on 40 molecules can be found in PubChem BioAssay (EPA / NIEHS).

SMILES strings stand for the structures. Active and inactive are the calls of the source. Rule for the calls: active = hit-call score of the fitted dose curve at least 0.9, where 1 is the maximum; inactive = score below 0.9.

The nature of this assay: APR_HepG2_CellCycleArrest_24hr: Apredica 24-hour HepG2 Assay for Cell Cycle Arrest (AID 2282905).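 Note: cell cycle arrest scored as ratio of 2N to 4N nuclear DNA content.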 The following applies: imaging, actives raise or lower the signal. As for the experimental part: APR_HepG2_24hr is a cell-based, multiplexed-readout assay that uses HepG2, a human liver cell line, with measurements taken at 24 hours after chemical dosing in a 384-well plate.APR_HepG2_CellCycleArrest_24hr is one of 10 assay component(s) measured or calculated from the APR_HepG2_24hr assay. It is designed to make measurements of cell phenotype, a form of morphology reporter, as detected with fluorescence intensity signals by HCS Fluorescent Imaging technology.Data from the assay component APR_HepG2_CellCycleArrest_24hr was analyzed into 1 assay endpoint. This assay endpoint, APR_HepG2_CellCycleArrest_24hr, was analyzed with bidirectional fitting relative to DMSO as the negative control and baseline of activity. Using a type of morphology reporter, measures of all nuclear dna for gain or loss-of-signal activity can be used to understand the signaling at the pathway-level as they relate to the gene . Furthermore, this assay endpoint can be referred to as a primary readout, because this assay has produced multiple assay endpoints where this one serves a signaling function. To generalize the intended target to other relatable targets, this assay endpoint is annotated to the cell cycle intended target family, where the subfamily is arrest.
Cells were treated with dimethyl sulfoxide (DMSO) as a solvent control at a final concentration of 0.5% v/v or with compounds in DMSO with a resulting final DMSO concentration of 0.5% v/v. Compound treatment was done at concentrations of 0.39, 0.78, 1.56, 3.12, 6.24, 12.5, 25, 50, 100, and 200 uM in duplicate on each plate. Cells were treated with compounds for 1, 24, or 72 hr. Carbonyl […] m-chloro-phenylhydrazone (CCCP) and taxol were used as positive controls for mitochondrial function and cytoskeletal stability, respectively; DMSO served as the negative control for this experiment. Cells were fixed by the direct addition of 50 uL formaldehyde in Hank's Balanced Salt Solution (HBSS) to a final concentration of 3.7%. After incubation in the fixation medium for 30 min at room temperature (293-298 K), cells were rinsed twice with HBSS and treated with cell permeabilization buffer (16 uL of 0.5% Triton X-100) for 10 min at room temperature (293-298 K) before labeling. For mitochondrial membrane potential and mitochondrial measurements, pre-fixed cells were incubated with 50 uL of MitoTracker Red CMXRos (Invitrogen) at a concentration of 250 nM for 30 min before fixation. In the remaining cases, post-fixed cells were labeled by incubation with a multiplexed mixture of primary antibodies in HBSS for 60 min at room temperature (293-298 K) to detect immunoreactivity of c-Jun (1:500), phospho-histone H3 (1:100), phospho-histone H2A.x (1:200), p53 (1:400), alpha-tubulin (1:200) and Hoechst 33342 (2 ug/mL). Cells were labeled for multiplexed imaging on two separate plates: a) Hoechst 33342, MitoTracker Red, phospho-histone H3, and alpha-tubulin, and b) Hoechst 33342, phospho-histone H2A.x, and c-Jun. A final rinse with HBSS (50 uL) was performed before analysis. The primary and secondary antibodies for the proteins were phospho-histone H3 (rabbit anti-phospho-histone H3 and FITC-donkey anti-rabbit IgG), phospho-histone H2A.x (mouse anti-phospho-histone H2A.x and FITC-donkey anti-mouse IgG), c-Jun (rabbit anti-phospho-c-Jun and Cy3-donkey anti-rabbit IgG), p53 (sheep anti-p53 and Cy5-donkey anti-sheep IgG), alpha-tubulin (mouse anti-alpha-tubulin and Cy5-donkey anti-mouse IgG). These antibodies are available as the CellCiphr HepG2 assay kit (Millipore).Digital images of each well were captured using a Cellomics ArrayScan VTI (Thermo Scientific Cellomics) (0.8 NA objective, 0.63x optical coupler, and XF-93 filter set) at 20x magnification. The images were acquired using the autofocus feature of the ArrayScan instrument, which entails the following steps. First, the camera focuses on channel 1 (Hoechst 33342), where nuclei are identified. Second, a Z offset of 1 um is used for capturing mitochondria (MitoTracker Red). […]
In the case of `O=C(O)c1cccnc1`, the call was inactive. Regarding `Nc1nc(=S)c2[nH]cnc2[nH]1`, the molecule was classed as inactive. As to `CCCC(=O)O`, the call was inactive.

For the molecule `O=NO`, the molecule was called inactive.

Turning to `NCCOCCOCCN`, the AC50 (usually the concentration at which the activity in the assay is half-maximal) was 0.998 µM (active). For the molecule `CC(COCC(C)OC(=O)c1ccccc1)OC(=O)c1ccccc1` (stereo not given), the call was inactive. The same measure, in the same setting: the value for `Oc1ccc(O)cc1` was “inactive”.

For the molecule `Cc1c(C)c2c(c(C)c1O)CCC(C)(COc1ccc(CC3SC(=O)NC3=O)cc1)O2` (stereo not given), the half-maximal activity concentration (AC50) is 75.7 µM (active). For the molecule `S=c1[nH]c2ccccc2s1`, the molecule was classed as inactive. Turning to `CO[C@@H]1COCC[C@@H]1N[C@@H]1CC[C@@](C(=O)N2CCc3ncc(C(F)(F)F)cc3C2)(C(C)C)C1`, the call was inactive. In the case of `CN(C)C(=O)NC1(c2ccccc2)CCN(CCC[C@]2(c3ccc(Cl)c(Cl)c3)CCCN(C(=O)c3ccccc3)C2)CC1`, the AC50 was 24.7 µM (active). Take `COC(=O)CCC(=O)OC`: the call was inactive. On the same count and under the same terms, next, `O=C1NC(=O)C(c2ccccc2)(c2ccccc2)N1`: “inactive”. `CCCCCCC(C=O)=Cc1ccccc1`: the molecule was called inactive. On to `CCCCCCC(CCCCCCCCCCC(=O)OCC(COC(C)=O)OC(C)=O)OC(C)=O` (stereo not given), for which the molecule was classed as inactive. For the molecule `O=[Si]=O`, the molecule was called inactive. Regarding `CC(N)=O`, the call was inactive. On the same count and under the same terms, the value for `CN(C)CCCN1c2ccccc2Sc2ccc(Cl)cc21` was “inactive”.

Turning to `O=C(Oc1ccccc1)c1cccc(C(=O)Oc2ccccc2)c1`, the molecule was called inactive. Same read-out and setting: next, `CCCCC(CC)CO` (stereo not given): “inactive”. With `COC(=O)[C@H]1[C@H]2C[C@@H]3c4[nH]c5cc(OC)ccc5c4CCN3C[C@H]2C[C@@H](OC(=O)c2cc(OC)c(OC)c(OC)c2)[C@@H]1OC`, the concentration at half-maximal activity (AC50) was 79 µM (active). In the case of `CCCCC(CC)COP(=O)(OCC(CC)CCCC)OCC(CC)CCCC` (stereo not given), the molecule was classed as inactive.

As for `C#CC(O)C(CC)CCCC` (stereo not given), the result was inactive.

`C=CCCCCCCCCCCCC`: the concentration at half-maximal activity (AC50) was 69.9 µM (active). Take `CCCCCCCCCC[N+](C)(C)[O-]`: the molecule was classed as inactive.

For `NC(=Nc1ccccc1)Nc1ccccc1`, the AC50 was 8.86 µM (active). For the molecule `O=C1O[C@H]([C@H](O)CO)C(O)=C1O`, the molecule was called inactive.

Turning to `CCCCc1nc2cccnc2n1Cc1ccc(-c2ccccc2-c2nnn[nH]2)cc1`, the call was inactive.

As to `CC1=C(C)S(=O)(=O)CCS1(=O)=O`, the molecule was classed as inactive. With `NC1CCCCC1`, the call was inactive. Same read-out and setting: next, `O=Cc1ccccc1C=O`: “inactive”. As for `Cc1cc(Cc2ccc(N)c(C)c2)ccc1N`, the AC50 is 35.1 µM (active).

`CCC(C)N(C)C(=O)c1cc2ccccc2c(-c2ccccc2Cl)n1` (stereo not given): the result was inactive. As to `O=C(NS(=O)(=O)/C=C/c1cccs1)c1ccc(F)cc1Br`, the call was inactive. As to `CCOCCOCCO`, the molecule was called inactive.

As to `CC(=O)O[C@]1(C(C)=O)CC[C@H]2[C@@H]3C=C(Cl)C4=CC(=O)[C@@H]5C[C@@H]5[C@]4(C)[C@H]3CC[C@@]21C`, the molecule was classed as inactive. Consider `CC(=O)O`, for which the half-maximal activity concentration (AC50) is 97 µM (active). On to `NC=O`, for which the call was inactive. The same measure, in the same setting: the value for `CCCCOC(=O)CCCCC(=O)OCCCC` was “inactive”; that for `CSc1ccc(Oc2ccc(S(N)(=O)=O)cc2CN(C)C)cc1C` was “inactive”.
